Experimental data published in PubChem BioAssay (EPA / NIEHS).
Active and inactive are the calls of the source. Rule for the calls: active = hit-call score of the fitted dose curve at least 0.9, where 1 is the maximum; inactive = score below 0.9.

read-out: ATP-citrate lyase (ACLY), ACLY (gene 47); assay: LTEA_HepaRG_ACLY: Life Technologies and Expression Analysis (LTEA) Assay for ATP-citrate lyase (ACLY) using HepaRG (AID 2283466); conditions: mRNA level, 48 h; actives raise or lower the signal
Procedure, shortened: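 HepaRG, 48 h exposure, 8-pt half-log dilutions (top 100 uM), 0.5% DMSO. Readout: ACLY mRNA, TaqMan qRT-PCR, housekeeping-normalized (ACTB/GAPDH/POLR2A). Bidirectional curve fit vs DMSO.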

Compound	outcome	AC50
CC1(C)C(=O)N(Br)C(=O)N1Br	inactive	–
CC(=O)OCCC(C)C	inactive	–
CC(=O)c1ccc2c(c1)[C@H](NC(=O)c1ccc(F)cc1)[C@@H](O)C(C)(C)O2	inactive	–
O=C(CCCCCCCCc1cccnc1)N1CCC(C=C(c2ccccc2)c2ccccc2)CC1	inactive	–
Cn1cnc([N+](=O)[O-])c1Sc1ncnc2nc[nH]c12	inactive	–
C1=CCCC=CCCC=CCC1	inactive	–
O=c1[nH]c2ccc(S(=O)CCN3CCC(Cc4ccc(F)cc4)CC3)cc2o1 (centres undefined)	inactive	–
Cn1c(=O)c2c(ncn2C)n(C)c1=O	inactive	–
O=C1OC(=O)C2C3C=CC(C3)C12 (centres undefined)	inactive	–
CC(C)=CCCC(C)CCO (centres undefined)	inactive	–
Cn1c(=O)cc(Oc2ccc(F)cc2F)c2cnc(NCC(C)(C)O)nc21	inactive	–
CC(C)CC(C)(O)C#CC(C)(O)CC(C)C (centres undefined)	inactive	–
Clc1nc(Cl)c(Cl)c(Cl)c1Cl	inactive	–
COC(=O)c1c(Cl)c(Cl)c(C(=O)OC)c(Cl)c1Cl	inactive	–
CCn1nc(Cc2ccccc2)cc1C1CCN(C[C@H]2C[C@H](N(C)[C@@H](C(=O)O)C(C)C)C[C@@H]2c2cccc(F)c2)CC1	–	75.7 µM (active)
CCC(C)(C)C(=O)O[C@H]1C[C@@H](C)C=C2C=C[C@H](C)[C@H](CC[C@@H]3C[C@@H](O)CC(=O)O3)[C@H]21	–	13.5 µM (active)
CCCC(=O)OCC	inactive	–
CC(C)CCCCCCOC(=O)c1ccc(C(=O)OCCCCCCC(C)C)c(C(=O)OCCCCCCC(C)C)c1	inactive	–
C[C@](N)(Cc1ccc(O)c(O)c1)C(=O)O	inactive	–
